These results are taken from PubChem BioAssay (NCI).

The nature of assay [1]: NCI Yeast Anticancer Drug Screen. Data for the rad50 strain (AID 155).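 Also: 0% = growth of vehicle-only cultures of the same strain.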 The settings on record: S. cerevisiae rad50 strain growth inhibition, hits give high values; at 50.0 µM unless noted. An outline of the steps: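 Genetically altered yeast (DNA repair pathway); compound treatment; growth inhibition vs vehicle ctrl.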
Assay [2] can be described thus: NCI Yeast Anticancer Drug Screen. Data for the mec2-1 strain (AID 157). The settings on record: S. cerevisiae mec2-1 strain, hits give high values; at 50.0 µM unless noted. An outline of the steps: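 Cells of the genetically defined mec2-1 yeast strain are incubated with test compound. Inhibition of growth is calculated against vehicle-treated controls.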
Assay [3] is described as follows: NCI Yeast Anticancer Drug Screen. Data for the sgs1 mgt1 strain (AID 161).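 Also: 0% = growth of cultures given vehicle only.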 The conditions noted are these: S. cerevisiae sgs1 mgt1 strain, hits give high values; at 50.0 µM unless noted. An outline of the steps: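 Inhibition of yeast growth, normalised to vehicle-treated controls, is reported for a strain bearing genetic alterations in DNA damage repair.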
A short description of assay [4]: NCI Yeast Anticancer Drug Screen. Data for the cln2 rad14 strain (AID 165).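 Also: 0% = growth equal to vehicle treated cultures.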 The settings on record: S. cerevisiae cln2 rad14 strain, hits give high values; at 50.0 µM unless noted. An outline of the steps: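 The screen exposed genetically defined yeast (cln2 rad14) to test compounds and scored growth inhibition relative to vehicle-treated controls.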
Assay [5] in a line: NCI Yeast Anticancer Drug Screen. Data for the bub3 strain (AID 167). The conditions noted are these: S. cerevisiae bub3 mutant strain, hits give high values; at 50.0 µM unless noted. An outline of the steps: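 Yeast carrying a defined mutation is treated with each compound, and growth is compared with that of vehicle-exposed cells to give inhibition.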
A short description of assay [6]: NCI Yeast Anticancer Drug Screen. Data for the mlh1 rad18 strain (AID 175). The settings on record: S. cerevisiae mlh1 rad18 strain growth inhibition, hits give high values; at 50.0 µM unless noted. An outline of the steps: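 Compound-treated yeast growth, normalised to vehicle controls. Strain bears defined DNA repair mutations.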

“And” between values parts separate entries of the source, which are not always exact repeats. Equal entries are not always repeated. About 79,000 compounds went through this panel and 15% of them were active in at least one assay; those are over-represented in the sample as a whole. A number with no mark means an inactive call. The source made the active and inactive calls. Rule as the data show it: active = growth inhibition above about 70%; inactive = the rest.

For `Cc1cccc(C(=O)OCC2CCCO2)c1` (centres undefined), the growth inhibition in assay [1] was -0.2%; in assay [2], 11.7%; in assay [3] it was 8.15%; in assay [4], -22.6%; in assay [5], 8.8%; in assay [6], -3.4%.
Regarding `COc1ccc(OC)c2[nH]c(=O)c(C)nc12`, the growth inhibition in assay [1] is 7.15%; in assay [2], 1.85%; in assay [3], 5.75%; in assay [4], -4.85%; in assay [5], 4.35%; in assay [6] it was -4.3%.
In the case of `C=CCSc1cccc(C)c1`, the growth inhibition in assay [1] was -19.4%; in assay [2], 14.9%; in assay [3], -12.6%; in assay [4], -25.6%; in assay [5], -14.1%; in assay [6], -16.1%.
Take `CC(C)=CC(=O)CNC(N)=S`: the growth inhibition in assay [1] was 36.1%; in assay [2] it was 17.9%; in assay [3], 16.4%; in assay [4], 10.7%; in assay [5], 0.25%; in assay [6], 23.9%.
On to `CSc1ncc(C(N)=O)c(N)n1`, for which the growth inhibition in assay [1] was -2.05% and 12%; in assay [2] it was 3.5% and -12.9%; in assay [3] it was -3.35% and -9.65%; in assay [4], -38% and -12.4%; in assay [5], -6.7% and -12.6%; in assay [6], 2.45% and 13.2%.
As for `COc1ccccc1/C=C1\SC(=S)NC1=O`, the growth inhibition in assay [1] was -44.6%; in assay [2], -36.9%; in assay [3], -38.2%; in assay [4], -14.6%; in assay [5], -17.8%; in assay [6], -40.1%.
Regarding `CCOC(=O)c1nnsc1N/N=C\c1ccc([N+](=O)[O-])cc1`, the growth inhibition in assay [1] is -5.05%; in assay [2], -15%; in assay [3], -25.7%; in assay [4], 12.3%; in assay [5], -19.5%; in assay [6], 14.3%.
In the case of `COC(=O)/C=C/c1cccnc1`, the growth inhibition is -16.4% in assay [1]; -28.6% in assay [2]; -36.1% in assay [3]; -22.7% in assay [4]; -10.3% in assay [5]; -12.3% in assay [6].
As for `COc1ccc(C(c2ccc(OC)cc2)N2C(=O)CCC2C(=O)O)cc1` (centres undefined), the growth inhibition is -28.6% in assay [1]; 21.2% in assay [2]; -48.8% in assay [3]; 17.1% in assay [4]; -1% in assay [5]; -12.6% in assay [6].
Turning to `O=C1OCc2ccccc21`, the growth inhibition in assay [1] was 3.2%; in assay [2], 7.8%; in assay [3], 11.2%; in assay [4], -26.7%; in assay [5] it was -6.05%; in assay [6], 3.15%.
On to `C=CCONC(=O)c1ccc(Cl)cc1`, for which the growth inhibition in assay [1] is 0.5%; in assay [2], 1.75%; in assay [3], -4.2%; in assay [4], -5.5%; in assay [5], -19.2%; in assay [6], 27.3%.
In the case of `C=C(C)C(C)OC(=O)Nc1ccccc1` (centres undefined), the growth inhibition in assay [1] was 12.7%; in assay [2], -3.05%; in assay [3], -16.1%; in assay [4], 7.4%; in assay [5] it was -3.95%; in assay [6] it was -37.5%.
Regarding `Cc1ccc2[nH]c3c(c2c1)C(=O)CCC3`, the growth inhibition was -7.6% in assay [1]; -2.95% in assay [2]; -12.3% in assay [3]; -20.7% in assay [4]; -17.9% in assay [5]; -1.55% in assay [6].
Turning to `O=S(=O)(NCCN1CCNC1=S)c1ccc(Cl)c(Cl)c1`, the growth inhibition in assay [1] is -55.5%; in assay [2], -12.7%; in assay [3], -3.25%; in assay [4], -16.7%; in assay [5], -6.2%; in assay [6], -6.6%.
For `Cn1c(=O)[nH]c2ccc(Cl)cc2c1=O`, the growth inhibition in assay [1] is 2.75%; in assay [2], -5.85%; in assay [3], -3.25%; in assay [4], -67.8%; in assay [5], 8.15%; in assay [6], 5.85%.
Regarding `CC(O[Si](C)(C)C)C1C=CC(C)n2c(=O)n(-c3ccccc3)c(=O)n21` (centres undefined), the growth inhibition was 4.65% in assay [1]; -26.6% in assay [2]; -34.3% in assay [3]; -7.6% in assay [4]; -55.6% in assay [5]; -18.2% in assay [6].
With `Nc1cccc(B(O)O)c1`, the growth inhibition was -16.6% in assay [1]; -65% in assay [2]; -34.3% in assay [3]; -5.75% in assay [4]; -29.6% in assay [5]; -15.8% in assay [6].
`C=CCOC(=O)c1ccccc1`: the growth inhibition is 11.3% in assay [1]; 6.5% in assay [2]; 2.55% in assay [3]; 11.4% in assay [4]; -9.55% in assay [5]; -16.6% in assay [6].
As for `O=c1[nH]c2ccc([N+](=O)[O-])cc2nc1/C(=N/Nc1ccccc1)C(O)c1ccco1` (centres undefined), the growth inhibition in assay [1] was -4.6%; in assay [2], -9.1%; in assay [3], -12.8%; in assay [4], 6%; in assay [5], -10.6%; in assay [6], 12.9%.
With `CN(C)C(=O)Sc1cccc([N+](=O)[O-])c1`, the growth inhibition is 9.5% in assay [1]; -14.9% in assay [2]; -21.8% in assay [3]; -38.3% in assay [4]; 10.5% in assay [5]; -25.6% in assay [6].
With `Cc1c(Cl)cccc1NC(=O)CCl`, the growth inhibition was 7.95% in assay [1]; 32.1% in assay [2]; 28.2% in assay [3]; 5.75% in assay [4]; -3.85% in assay [5]; 16.2% in assay [6].
For the compound `COc1c(O)cc2c(c1O)C1OC(CO)C(O)C(O)C1OC2=O` (centres undefined), the growth inhibition in assay [1] is -4.3%; in assay [2], -15.4%; in assay [3], -3.85%; in assay [4], 19.1%; in assay [5], -20.8%; in assay [6], 0.5%.
Regarding `O=C1CCCC(=O)N1n1c(Cc2ccc(Cl)cc2)n[nH]c1=O`, the growth inhibition in assay [1] was -31.6%; in assay [2], -11.8%; in assay [3], 1.3%; in assay [4], 7.5%; in assay [5] it was -19.6%; in assay [6], -1.5%.
Consider `Cc1cc2c(C)nn(Cc3ccccc3)c2c(C(N)=O)c1C`, for which the growth inhibition was 9.85% in assay [1]; -6.65% in assay [2]; -10% in assay [3]; 35.6% in assay [4]; -3.1% in assay [5]; 51.4% in assay [6].
On to `N=C(N)C1CN(CC=O)C(=O)NC1=O` (centres undefined), for which the growth inhibition in assay [1] was -11.7%; in assay [2], 11.1%; in assay [3] it was -2.65%; in assay [4], 24.9%; in assay [5], -4.15%; in assay [6], 11.8%.
In the case of `CCOc1ccccc1/C=C1\N=C(c2ccc([N+](=O)[O-])cc2)OC1=O`, the growth inhibition in assay [1] is 22.5%; in assay [2], 21.2%; in assay [3], 38.7%; in assay [4] it was 25.5%; in assay [5], 30.1%; in assay [6], 31%.
On to `CN1CC(c2ccccc2)C(O)(C2(c3ccccc3)CN(C)CC(c3ccccc3)C2=O)C(c2ccccc2)C1` (centres undefined), for which the growth inhibition in assay [1] was 5.7%; in assay [2], 7.25%; in assay [3], -30.4%; in assay [4], -6.7%; in assay [5], -17.4%; in assay [6], -7.65%.
Consider `CC12C(=O)C(C(c3ccccc3)=C1c1ccccc1)C1C(=O)OC(=O)C12` (centres undefined), for which the growth inhibition was -6.8% in assay [1]; 2.8% in assay [2]; -0.15% in assay [3]; -1.6% in assay [4]; -11.9% in assay [5]; -6.65% in assay [6].
Take `COc1cc(O)c(C(C)=O)c(O)c1`: the growth inhibition was 9.55% in assay [1]; 16.2% in assay [2]; 9.5% in assay [3]; 16.8% in assay [4]; 29.2% in assay [5]; 18.5% in assay [6].
`CC/C=C/C(=O)CC(O)(C(F)(F)F)C(F)(F)F`: the growth inhibition in assay [1] was -30.9%; in assay [2], 9.1%; in assay [3], 12.5%; in assay [4] it was -20.9%; in assay [5], -29.8%; in assay [6] it was -20.8%.
On to `COc1cc(CC(=O)O)ccc1OC(C)=O`, for which the growth inhibition was 4.15% in assay [1]; 2.65% in assay [2]; -16.8% in assay [3]; -25.1% in assay [4]; 1.25% in assay [5]; -5.75% in assay [6].
Take `NC(CSCCB(O)O)C(=O)O` (centres undefined): the growth inhibition was -11.7% in assay [1]; -15.2% in assay [2]; -6.5% in assay [3]; -14.6% in assay [4]; -5% in assay [5]; -20.4% in assay [6].
With `CC(=O)NC1C(OCc2ccccc2)OC(CO)C(O)C1OC(C)C(=O)N[C@@H](C)C(=O)N[C@H](CCC(=O)OCCNc1c2ccccc2nc2cccc([N+](=O)[O-])c12)C(N)=O` (some centres undefined), the growth inhibition is 87.2% (active) in assay [1]; 90.8% (active) in assay [2]; 90.4% (active) in assay [3]; 90.5% (active) in assay [4]; 88.7% (active) in assay [5]; 86.8% (active) in assay [6].
In the case of `Cc1ccc(C(CC(=O)C(C)(C)CN2CCCCC2)SCCS(=O)(=O)O)cc1` (centres undefined), the growth inhibition in assay [1] was 7.5%; in assay [2], -7.95%; in assay [3], 11.1%; in assay [4] it was 9.4%; in assay [5], 4.3%; in assay [6], 20%.
On to `CC1(C)CNC[C@]2(C)OCCCO[C@@]3(C)CNCC(C)(C)NC(=O)[C@](C)(CNCC(C)(C)NC3=O)OCCCO[C@](C)(CNCC(C)(C)NC2=O)C(=O)N1`, for which the growth inhibition was -33.2% in assay [1]; -22.2% in assay [2]; -32.1% in assay [3]; 0.5% in assay [4]; -17.1% in assay [5]; -46.2% in assay [6].
In the case of `Oc1[nH]c2ccccc2c1N=NC(=S)Nc1ccccc1`, the growth inhibition in assay [1] was 12.6%; in assay [2], 2.5%; in assay [3], -2.3%; in assay [4], -13.1%; in assay [5], -11.4%; in assay [6] it was -4.75%.
With `Cc1ccc2ccccc2c1CN(C)C`, the growth inhibition in assay [1] is 4.7%; in assay [2] it was -1.05%; in assay [3], -8.6%; in assay [4], -61%; in assay [5], -3.45%; in assay [6], -12.7%.
As to `CCOC(OCC)C1(C)CC=CCC1` (centres undefined), the growth inhibition is 20.4% in assay [1]; 11.3% in assay [2]; 5.05% in assay [3]; -3.4% in assay [4]; 3.15% in assay [5]; 6.4% in assay [6].
In the case of `CCCCCCCCCCCC[N+](C)([O-])CCCCCC[N+](C)([O-])CCCCCCCCCCCC` (centres undefined), the growth inhibition in assay [1] was 96.2% (active); in assay [2] it was 98.7% (active); in assay [3], 97.8% (active); in assay [4], 96.5% (active); in assay [5] it was 96.5% (active); in assay [6], 97% (active).
